From PubChem
NPR1 activator: GC-A stimulated cGMP production enhancers – HEK293 GC-A cells, cGMP TR-FRET, EC30 ANP, primary screen; AID 1671463, 2021; hit rate 0.14% among 370,000; 0% at EC30 ANP, 100% saturating ANP; activation, % at 10 µM; Atrial natriuretic peptide receptor 1 (Homo sapiens), P16066; in the data active = activation above about 40%
ADAM10 inh: human ADAM10 inhibitors, primary screen, biochemical, QFRET, HTS; AID 720582, 2013; recombinant ADAM10, EDANS/DABCYL FRET peptide cleavage, 3 h; hit rate 0.62% among 370,000; inhibition, % at 7 µM; Disintegrin and metalloproteinase domain-containing protein 10 (Homo sapiens), O14672;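 active = inhibition above a per-campaign cutoff equal to the mean of compounds falling between control-based bounds plus 3 SD, cut at about 20% in these data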
ADAM17 inh: ADAM17 inhibitors, primary screen, biochemical, QFRET; hit rate 0.83% among 370,000; recombinant ADAM17, EDANS/DABCYL FRET peptide cleavage; Disintegrin and metalloproteinase domain-containing protein 17 (Homo sapiens), P78536; inhibition, % at 6.95 µM;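 active = inhibition above the mean of compounds lying between control limits plus 3 SD, set per campaign, cut at about 8.5% in these data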
FAS-TE inh: FAS thioesterase domain inhibitors, primary screen, biochemical, fluorescence intensity, uHTS; inhibition, % at 15 µM; recombinant FAS-TE, OMFH fluorogenic substrate, fluorescence endpoint; hit rate 0.67% among 360,000; Fatty acid synthase (Homo sapiens), P49327;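 active = compounds whose normalised, plate-corrected inhibition of enzyme fluorescence in the single-dose primary screen is 50% or more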
Target sequence (P49327 whole entry, looked up, the tested form may be a part): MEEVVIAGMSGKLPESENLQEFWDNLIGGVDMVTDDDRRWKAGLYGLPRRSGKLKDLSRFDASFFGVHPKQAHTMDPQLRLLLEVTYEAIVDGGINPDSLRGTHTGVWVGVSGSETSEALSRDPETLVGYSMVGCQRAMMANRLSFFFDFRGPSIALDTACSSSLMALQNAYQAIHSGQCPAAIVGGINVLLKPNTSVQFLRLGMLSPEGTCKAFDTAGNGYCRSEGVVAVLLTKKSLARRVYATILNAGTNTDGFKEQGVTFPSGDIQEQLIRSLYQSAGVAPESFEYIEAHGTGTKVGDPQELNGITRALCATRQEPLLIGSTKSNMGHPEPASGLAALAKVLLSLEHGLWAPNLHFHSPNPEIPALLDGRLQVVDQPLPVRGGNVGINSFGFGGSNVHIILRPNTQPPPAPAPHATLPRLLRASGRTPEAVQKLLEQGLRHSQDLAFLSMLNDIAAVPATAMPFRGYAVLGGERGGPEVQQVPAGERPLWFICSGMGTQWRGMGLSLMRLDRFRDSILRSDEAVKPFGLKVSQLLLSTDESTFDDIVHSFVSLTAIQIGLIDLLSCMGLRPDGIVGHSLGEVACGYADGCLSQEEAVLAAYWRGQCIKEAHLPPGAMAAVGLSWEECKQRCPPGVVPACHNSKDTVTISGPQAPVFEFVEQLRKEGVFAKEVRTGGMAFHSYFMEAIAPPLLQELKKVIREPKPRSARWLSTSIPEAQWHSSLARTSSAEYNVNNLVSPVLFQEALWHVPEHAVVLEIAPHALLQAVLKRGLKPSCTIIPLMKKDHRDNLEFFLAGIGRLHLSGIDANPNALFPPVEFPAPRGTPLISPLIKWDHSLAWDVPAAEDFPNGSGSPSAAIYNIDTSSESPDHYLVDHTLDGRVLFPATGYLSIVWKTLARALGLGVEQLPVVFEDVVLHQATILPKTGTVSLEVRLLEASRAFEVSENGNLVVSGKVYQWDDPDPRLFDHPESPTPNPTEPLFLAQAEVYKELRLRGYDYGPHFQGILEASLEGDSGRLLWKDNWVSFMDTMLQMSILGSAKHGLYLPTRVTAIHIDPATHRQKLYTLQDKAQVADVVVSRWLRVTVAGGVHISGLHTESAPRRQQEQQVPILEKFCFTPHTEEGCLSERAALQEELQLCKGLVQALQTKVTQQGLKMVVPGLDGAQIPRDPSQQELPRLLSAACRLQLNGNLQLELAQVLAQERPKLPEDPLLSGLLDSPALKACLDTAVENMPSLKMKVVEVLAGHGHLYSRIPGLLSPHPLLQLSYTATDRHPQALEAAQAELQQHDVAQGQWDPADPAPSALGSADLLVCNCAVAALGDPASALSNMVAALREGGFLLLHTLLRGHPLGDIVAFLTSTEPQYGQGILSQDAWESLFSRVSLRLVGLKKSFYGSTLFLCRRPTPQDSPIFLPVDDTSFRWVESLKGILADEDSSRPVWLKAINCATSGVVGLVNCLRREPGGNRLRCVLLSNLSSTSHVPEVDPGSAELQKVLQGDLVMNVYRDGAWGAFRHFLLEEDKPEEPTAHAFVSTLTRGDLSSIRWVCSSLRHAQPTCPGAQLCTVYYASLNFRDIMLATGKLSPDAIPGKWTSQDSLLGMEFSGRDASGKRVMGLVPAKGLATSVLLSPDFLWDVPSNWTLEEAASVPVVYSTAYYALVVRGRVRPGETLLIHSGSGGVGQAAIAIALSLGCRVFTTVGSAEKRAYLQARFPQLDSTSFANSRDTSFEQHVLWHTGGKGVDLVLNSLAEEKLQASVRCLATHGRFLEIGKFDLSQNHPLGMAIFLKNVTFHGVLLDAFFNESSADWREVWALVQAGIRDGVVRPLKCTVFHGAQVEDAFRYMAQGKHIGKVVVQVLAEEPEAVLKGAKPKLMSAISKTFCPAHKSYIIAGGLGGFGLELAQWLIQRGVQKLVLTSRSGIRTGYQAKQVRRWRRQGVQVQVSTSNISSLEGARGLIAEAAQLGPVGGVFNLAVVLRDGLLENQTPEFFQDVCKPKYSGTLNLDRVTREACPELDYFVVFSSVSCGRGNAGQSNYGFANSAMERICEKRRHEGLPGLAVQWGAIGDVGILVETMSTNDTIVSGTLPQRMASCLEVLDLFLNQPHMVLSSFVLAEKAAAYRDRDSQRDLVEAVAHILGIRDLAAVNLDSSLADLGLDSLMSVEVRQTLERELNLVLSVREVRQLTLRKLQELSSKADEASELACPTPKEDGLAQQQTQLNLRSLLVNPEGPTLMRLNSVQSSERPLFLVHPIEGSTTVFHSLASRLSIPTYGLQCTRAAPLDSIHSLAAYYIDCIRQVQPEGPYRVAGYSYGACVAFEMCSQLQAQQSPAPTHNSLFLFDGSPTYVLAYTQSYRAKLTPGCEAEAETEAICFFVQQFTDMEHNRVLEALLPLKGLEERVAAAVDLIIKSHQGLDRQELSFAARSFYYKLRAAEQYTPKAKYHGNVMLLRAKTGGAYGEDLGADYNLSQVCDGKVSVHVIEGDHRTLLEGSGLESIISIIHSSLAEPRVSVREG
GC-B act: human GC-B receptor activators, primary screen, HEK293 GC-B cells, cGMP TR-FRET, EC30 CNP | AID 1920062, 2024 | 0% at EC30 CNP, 100% saturating CNP | hit rate 0.11% among 370,000 | Atrial natriuretic peptide receptor 2 (Homo sapiens), P20594 | activation, % at 10 µM;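 active = activation at 10 µM reaching about 35% in either raw or pattern-adjusted values, limit read from the data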
FAS-TE conf: FAS thioesterase domain inhibitors, confirmation, biochemical, fluorescence intensity, single concentration; hit rate 45% among 2,300; recombinant FAS-TE, OMFH fluorogenic substrate; shares compounds with FAS-TE inh; inhibition, % at 15 µM;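 active = compounds inhibiting the enzyme by at least 50% at 15 µM in any one of the replicates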
Hits are given with their value; – = inactive; · = no result given. This is a sample that favours compounds with a hit; in the whole collection about 2% have one here.

SMILES	NPR1 activator	ADAM10 inh	ADAM17 inh	FAS-TE inh	GC-B act	FAS-TE conf
C/C(=C/CCC(C)[C@H]1CC[C@@]2(C)C3=C(CC[C@]12C)[C@@]1(C)CCC(=O)C(C)(C)[C@@H]1CC3)C(=O)O (some centres undefined)	–	–	–	74	–	–
Cc1cccc(COCC(CC(C)C)N2CCN(C(=O)c3ccc(C(C)(C)C)cc3)CCC2=O)c1 (centres undefined)	–	–	–	59	–	56
COc1ccc(S(=O)(=O)N2CCN(C(=O)c3cccc(S(=O)(=O)N4CCCC4)c3)CC2)cc1	–	–	–	–	–	·
CCOC(=O)c1cc2c(=O)n3cccc(C)c3nc2n(CCCOC)c1=NC(=O)c1cccnc1	·	–	–	54	·	–
COc1ccc(C(=O)C(C)N(C(=O)c2ccc(Cl)cc2Cl)N2C(=O)C3C4C=CC(C4)C3C2=O)cc1 (centres undefined)	–	–	–	60.1	–	–
CCOC(=O)C1=CCN(S(=O)(=O)c2ccccc2Br)C1c1ccc(Cl)c(Cl)c1 (centres undefined)	–	–	–	–	–	·
COC(=O)c1sc2ccccc2c1NC(=O)c1ccc(S(=O)(=O)N2CCCC(C)C2)cc1 (centres undefined)	–	–	–	52	–	–
O=[N+]([O-])c1ccc(CSc2ccc(S(=O)(=O)N3CCCCC3)cn2)cc1	–	–	–	–	–	·
Cc1ccc(NC(=O)C(OC(=O)c2ccc(C=O)cc2)c2ccccc2)cc1Cl (centres undefined)	·	·	·	50	·	–
O=C(Nc1nc(-c2ccc(S(=O)(=O)N3CCCC3)cc2)cs1)C1COc2ccccc2O1 (centres undefined)	–	–	–	90	–	43
COc1cc2cc(CN(Cc3cccs3)C(=S)Nc3ccc(C)cc3)c(=O)[nH]c2cc1OC	–	–	–	76	–	–
O=C(Nn1c(C2CCCCC2)nc2ccccc2c1=O)c1ccc([N+](=O)[O-])cc1Cl	–	–	–	62	–	43
CC(C)(C)N(Cc1ccccc1)C(=O)COC(=O)c1cccc([N+](=O)[O-])c1	–	–	–	77	–	42
O=C1OCCN1C(=O)[C@H]1[C@H](c2ccc(F)cc2)C(c2ccc(F)cc2)=NN1c1ccc(Br)cc1	·	·	·	84	·	–
C[C@H](O)[C@@H]1CN2CCc3c([nH]c4c(-c5ccccc5)cccc34)[C@@H]2C[C@@H]1N(C)C(=O)c1ccco1	–	–	–	·	–	·
Cc1cccc(C2=NN(c3ccc(Br)cc3)[C@@H](C(=O)N3CCOC3=O)[C@@H]2c2ccc([N+](=O)[O-])cc2)c1	–	–	–	85	–	–
Cc1nc2ccc(NC(=O)c3cc(F)cc(F)c3)cc2c(=O)[nH]1	–	–	–	·	–	·
O=C(Nn1c(C2CCCCC2)nc2ccccc2c1=O)c1ccc(Cl)c([N+](=O)[O-])c1	–	–	–	57	–	60
CCOC(=O)N1CCN(C(=O)C[C@H]2C[C@@]3(C(=O)OC)C(=C[C@H](COCc4ccccc4)O[C@@H]3C)N(CCc3ccc(OC)c(OC)c3)C2=O)CC1	–	–	–	·	–	·
CCC(=O)N[C@@H]1C[C@@H]2O[C@@H](CO)CC[C@@H]2O[C@@H]1CCc1ccc(-c2cccc(OC)c2)cc1	–	–	–	·	–	·
CC1Cc2cc(S(=O)(=O)N3CCN(C)CC3)ccc2N1C(=O)C1CC1 (centres undefined)	–	–	–	–	–	·
CC1=C2N=C(N)N(Cc3ccccc3)C(Cc3ccccc3)C2n2c(=O)n(-c3ccccc3)c(=O)n2C1 (centres undefined)	–	–	–	·	–	·
COc1ccc(/C=N/NC(=S)Nc2cc(S(=O)(=O)N3CCOCC3)ccc2N2CCOCC2)cc1O	–	–	–	–	–	·
Cn1c(SCc2cccc(Cl)c2)nc(C(F)(F)F)cc1=O	–	–	–	63	–	62
Cc1cc2nnc(SCC(=O)Nc3cc(S(=O)(=O)N4CCOCC4)ccc3Cl)n2c2ccccc12	–	–	–	–	–	·
SMILES	NPR1 activator	ADAM10 inh	ADAM17 inh	FAS-TE inh	GC-B act	FAS-TE conf
CCOC(=O)/C(C#N)=C/c1c(N2CCN(Cc3ccc4c(c3)OCO4)CC2)nc2c(C)cccn2c1=O	–	–	–	51	–	–
Cc1cccc([C@@H]2[C@@H]3C(=O)N(Cc4ccccc4)C(=O)[C@@H]3[C@]3(C)C(=O)N(c4cccc(Cl)c4)C(=O)N23)c1	–	–	–	–	–	·
CC(Cl)C(=O)N1CCC(C(=O)NC2CCCc3ccccc32)CC1 (centres undefined)	–	–	–	·	–	·
COc1cc2c(C)nc3c(c(C)nn3-c3ccccc3)c2cc1OC	–	–	–	–	–	·
N#CC(C#N)=c1ccc2c(c1)N1C3=C(CCCC3)CC3CCCCC31N=2 (centres undefined)	–	–	–	51	–	–
CC(=O)N1CCCN(C(=O)CN2C(=O)CC(C)(C)S(=O)(=O)c3ccccc32)CC1	–	–	–	·	–	·
Cc1cc(C)nc(N2CCC(C(=O)N(C)CCc3ccccn3)CC2)n1	–	–	–	·	–	·
COc1cc(N(C)C)c([N+](=O)[O-])cc1C(=O)NC(C)CNc1ccc([N+](=O)[O-])cc1Cl (centres undefined)	–	–	–	70	–	59
O=C1C(=Cc2cn(-c3ccccc3)nc2-c2ccc(OCc3ccccc3)cc2)SC(=S)N1CCS(=O)(=O)O	–	29	–	71	–	–
COC(=O)c1ccc(Cn2ccc3ccc(-c4ccc5ccn(C(=O)c6ccccc6OC)c5c4)cc32)cc1	–	–	–	·	–	·
Cc1nnc(SC(C(=O)Nc2ccc(Cl)c([N+](=O)[O-])c2)c2ccccc2)[nH]c1=O (centres undefined)	–	–	–	52	–	53
Cc1cccc([C@@H]2[C@@H]3C(=O)N(Cc4ccccc4)C(=O)[C@@H]3[C@]3(Cc4ccccc4)C(=O)N(c4cccc(F)c4)C(=O)N23)c1	–	–	–	92	–	–
[O-][N+]1=c2ccc(Nc3ccccc3)cc2=NC12CCCCC2	–	–	–	–	–	·
COC(=O)[C@]12C[C@H](CC(=O)NCC34CC5CC(CC(C5)C3)C4)C(=O)N(CCc3ccc(OC)c(OC)c3)C1=C[C@H](COCc1ccccc1)O[C@@H]2C	–	–	–	·	–	·
O=C(CC(=O)N/N=C\c1ccccc1)NCCc1ccccc1	–	–	–	–	–	·
C=C[C@@H]1c2cc(C)ccc2N(S(=O)(=O)c2ccc(C)cc2)[C@H](c2ccc(OC(C)=O)cc2)C1(C#N)C#N	–	–	–	52	–	–
CCn1c(=S)sc2c(=O)n(CC(=O)NC(C)CCc3ccccc3)c(C)nc21 (centres undefined)	–	–	–	79	–	74
Cc1ccc([N+](=O)[O-])cc1NC(=O)CCCOc1ccccc1	–	–	–	68	–	32
COc1ccc(CCNC(=O)c2cc3c(C)nn(-c4ccccc4)c3s2)cc1OC	–	–	–	·	–	·
Oc1ccc(-c2csc(Nc3ccc4c(c3)OCO4)n2)c(O)c1	–	–	–	–	–	·
Cc1ccc(-c2nc3cnccn3c2Nc2ccc3c(c2)OCCO3)o1	–	–	–	–	–	·
COc1ccc(-c2csc(N3C(=O)C4C5c6ccccc6C(c6ccccc65)C4C3=O)n2)cc1 (centres undefined)	–	–	–	63	–	–
